The values below come from PubChem BioAssay (NCATS).

The target in assay [1] is Phospholipid hydroperoxide glutathione peroxidase GPX4 (Homo sapiens) (UniProt P36969). The experiment in a line: Primary qHTS Assay for Inhibitors of Recombinant Selenoprotein Glutathione Peroxidase 4 (GPX4) (AID 1845192). Also: nearly all actives have a fitted effect of over 65% in size. As to activity change, negative = inhibition: series mostly up to about 50 µM. The method in brief:
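NADPH consumption, followed by fluorescence at 340/450 nm between 0 and 15 min, reports GPX4 activity via coupled glutathione reductase (100 nM). Enzyme 200 nM was pre-exposed to compound 30 min; 0.5 mM cumene hydroperoxide and 1 mM GSH served as substrates.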

The target of assay [2] is Luciferin 4-monooxygenase (Photinus pyralis) (UniProt P08659). Kind of assay: Primary firefly luciferase (FLuc) qHTS assay for identification of artifact compounds. (AID 1845220). Also: nearly all actives have a fitted effect of over 60% in size. Also: potency is read from the fitted curve at half-maximal effect. As to activity change, negative = inhibition: series mostly up to about 54 µM. The essentials: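 Compounds sat 15 min at room temperature with 10 uM luciferin and 10 uM ATP (pH 7.6 Tris acetate). Firefly luciferase (10 nM final) was then added, and luminescence was read 5 min later. Data normalized to no-enzyme and DMSO controls were Hill-fitted.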
A general note: In qHTS, concentration-response curves come from the screen itself.

Structures are written as SMILES. A number with no mark means an inactive call. Records with an inconclusive call do not appear. A call without a number means that no potency is given here. Activity calls are given as the source filed them. Calls follow the shape of the dose curve; as a rule, active = well fitted inhibition curve with a large enough effect; inconclusive = small, poorly fitted or top-dose-only effect; inactive = flat fitted curve, though single readings scatter. *1 amine or outer side, *2 acyl side, *3 side chain or, on linkers, in order; H or OH if unused. Where a SMILES comes first, the peptide text is derived from it. Bridges are numbered along the chain shown (N, C = ends). [ ]: non-standard residue; d: D form. PhLac = O=C(O)[CH](O)Cc1ccccc1; NMeV = CN[CH](C(=O)O)C(C)C; X6 = O=C(CCC[*:2])[*:1]

Chain of Phospholipid hydroperoxide glutathione peroxidase GPX4 (Homo sapiens) (P36969 whole entry, looked up): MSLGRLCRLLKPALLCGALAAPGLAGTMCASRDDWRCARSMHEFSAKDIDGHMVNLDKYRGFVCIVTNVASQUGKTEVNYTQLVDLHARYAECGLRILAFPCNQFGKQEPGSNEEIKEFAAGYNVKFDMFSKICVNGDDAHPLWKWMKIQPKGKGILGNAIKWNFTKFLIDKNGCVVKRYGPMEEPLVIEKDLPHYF

As to `COc1cc(O[C@@H]2O[C@H](CO)[C@@H](O)[C@H](O)[C@H]2O)c(CCC(=O)OC[C@H]2O[C@@H](Oc3cc(OC)c(C4OC(=O)C(C)(O)C4O)cc3CCC(=O)O)[C@H](O)[C@@H](O)[C@@H]2O)cc1C1OC(=O)C(C)(O)C1O` (some centres not stated), the Potency entry in assay [1] was “inactive”. In assay [2], the activity change, negative = inhibition is 1.78% [at 11.6 µM]. As for `COc1cccc(-n2nc(C(=O)O)cc2-c2ccc(C3CCCCC3)c(Cl)c2)c1`, the Potency result in assay [2] is “inactive”. With `COc1cc(C2Oc3c(OC)cc(/C=C/C(=O)OC[C@H]4O[C@@H](OC(C)(C)C(=O)O)[C@H](O)[C@@H](O)[C@@H]4O)cc3C2CO)ccc1O` (some centres not stated), the Potency entry in assay [1] and in assay [2] was “inactive” throughout. With `CCOc1cc2ncc(C#N)c(Nc3ccc(OCc4ccccn4)c(Cl)c3)c2cc1NC(=O)/C=C/CN(C)C`, the Potency result in assay [1] and in assay [2] was “inactive” each time. `CC(C)NC[C@H](O)COc1ccc(CCOCC2CC2)cc1`: the Potency result in assay [1] and in assay [2] was “inactive” in each case. As to `C/C=C(/C)C(=O)O[C@H]1C=C(C)C[C@H](OC(=O)c2ccc(O)cc2)C2[C@](O)(C(C)C)CC[C@@]21C` (some centres not stated), the Potency result in assay [1] and in assay [2] was “inactive” each time.

`C=C1C2=CC(O)C(C)C1(C)CC/C(C)=C/CCC1(C)OC1C2=O` (configuration not stated): the Potency result in assay [1] and in assay [2] was “inactive” throughout. With `CC(=O)Oc1cc2c(s1)CCN([C@H](C(=O)C1CC1)c1ccccc1F)C2`, the Potency result in assay [1] and in assay [2] was “inactive” throughout.

For `CC[C@@H](c1ccc(F)c(F)c1)n1c(C(=O)OC)c(-c2ccno2)[nH]c1=S`, the Potency entry in assay [1] and in assay [2] was “inactive” each time. As to `Nc1nc(CC(=O)Nc2ccc(CCNCC(O)c3ccccc3)cc2)cs1` (configuration not stated), the Potency result in assay [1] and in assay [2] was “inactive” each time.

As to `COC(=O)C1=CO[C@@H](O[C@@H]2O[C@H](CO[C@@H]3O[C@H](COC(=O)/C=C/c4ccc(O)cc4)[C@@H](O)[C@H](O)[C@H]3O)[C@@H](O)[C@H](O)[C@H]2O)[C@@H]2C(CO)=CC[C@H]12`, the Potency result in assay [1] and in assay [2] was “inactive” throughout.

`CC(C)C(C(=O)N1CCCC1C(=O)O)N(C)C(=O)C(O)Cc1ccccc1` (configuration not stated) (H-[PhLac]-[NMeV]-Pro-OH; configuration not given here): the Potency entry in assay [1] and in assay [2] was “inactive” in each case. Consider `CNC(=O)[C@H]1O[C@@H](n2cnc3c(NCc4ccc(N)c(I)c4)ncnc32)[C@H](O)[C@@H]1O`, for which the activity change, negative = inhibition in assay [1] is -1.09% [at 9.73 µM]. The outcome in assay [2] is “inactive [at 11.6 µM]”. Consider `c1ccc(Nc2nc3c(s2)CCCc2[nH]ncc2-3)nc1`, for which the Potency result in assay [1] is “inactive”. For the same compound, the Potency in assay [2] is 8.49 µM (active). The corresponding values for `CC(=O)O[C@@H]1[C@H]2[C@@H](OC(=O)c3ccccc3)[C@@H](C)C[C@]2(O)[C@H](OC(C)=O)[C@@]2(C)[C@@H]3CC(C)(C)C(=O)[C@]3(OC(C)=O)C[C@@]12C` are “inactive” and “inactive”. On to `O=C(O)C[C@@H](NC(=O)c1cc(-c2ccc(-c3ccncc3)cc2)cs1)c1ccccc1`, for which the Potency in assay [2] is 6.75 µM (active). Consider `C#Cc1cnc2[nH]c(=O)n(C(CC)CC)c2n1`, for which the Potency result in assay [2] was “inactive”. Same read-out and setting: in the case of `COCCCNCC1COc2ccccc2O1` (configuration not stated) it was “inactive”; in that of `C=C1CCC2C(C)(COC3OC(COC(=O)CC(=O)O)C(O)C(O)C3O)CCCC2(C)C1CCC1=CCOC1=O` (configuration not stated), “inactive”. Take `COC(=O)[C@@H]1C2CC3c4[nH]c5ccccc5c4CCN3CC2CC[C@@H]1O` (some centres not stated): the Potency result in assay [1] and in assay [2] was “inactive” throughout. As to `O=C(O)c1cnn(-c2nc3cc(OC(F)(F)F)c(Cl)cc3[nH]2)c1`, in assay [2], the Potency was 3.01 µM (active). Regarding `CC1(CO)CC2C(O)C(=O)C3(CO)CC3(C)C2C1` (configuration not stated), the Potency result in assay [1] and in assay [2] was “inactive” in each case. For the compound `O=C(O)c1n[nH]c2c1C[C@H]1C[C@@H]21`, the Potency entry in assay [1] and in assay [2] was “inactive” throughout. With `COC(=O)CC1(O)C(=O)Nc2ccccc21` (configuration not stated), the Potency result in assay [1] and in assay [2] was “inactive” throughout. On to `CC/C=C\C[C@H]1C(=O)C=C[C@@H]1CCCCCCCC(=O)O`, for which the Potency result in assay [1] and in assay [2] was “inactive” throughout. For `CC(C)C1=CCC(C)(O)C(OC2OC(CO)C(O)C(O)C2O)C1` (configuration not stated), the Potency result in assay [1] and in assay [2] was “inactive” each time. As for `C1CCN2CC3C[C@@H](CN4CCCC[C@@H]34)[C@H]2C1`, the Potency result in assay [1] and in assay [2] was “inactive” throughout. Take `CC1OC(OC2C(CO)OC(OCC3OC(OC(=O)C45CCC(C)(C)CC4C4=CCC6C7(C)CCC(OC8OC(C(=O)O)C(O)C(OC9OC(CO)C(O)C(O)C9O)C8O)C(C)(C)C7CCC6(C)C4(C)CC5)C(O)C(O)C3O)C(O)C2O)C(O)C(O)C1O` (configuration not stated): the activity change, negative = inhibition in assay [1] was -11.9% [at 9.73 µM]; in assay [2], -1.13% [at 11.6 µM]. `CC[C@H](C)[C@@H]1NC(=O)[C@H](Cc2ccc(OC)cc2)NC(=O)CCCSC[C@@H](C(=O)N2CCC[C@H]2C(=O)N[C@@H](CC(C)C)C(=O)NCC(N)=O)NC(=O)[C@H](CC(N)=O)NC(=O)[C@H](CCC(N)=O)NC1=O` (Y(Me)IQNCPLG-NH2; linker N-5 via X6): the Potency entry in assay [1] and in assay [2] was “inactive” throughout. In the case of `CC1C/C=C/C=C\CCCCC(O)C/C=C/C(=O)O1` (configuration not stated), the Potency result in assay [1] and in assay [2] was “inactive” in each case. Turning to `CC(C)(C)NCC(O)COc1cccc2c1CCCC2=O` (configuration not stated), the Potency entry in assay [1] and in assay [2] was “inactive” throughout. `Cc1nnc(C(C)C)n1C1CC2CCC(C1)N2CCC(NC(=O)C1CCC(F)(F)CC1)c1ccccc1` (configuration not stated): the Potency result in assay [1] and in assay [2] was “inactive” each time. Take `N#CC1C(=O)Nc2scc(-c3ccc(-c4ccccc4O)cc3)c2C1=O` (configuration not stated): the Potency result in assay [1] and in assay [2] was “inactive” throughout.

Regarding `C=C1C[C@@]23CC[C@@H]4[C@](C)(C(=O)O)CCC[C@@]4(C)C2=CC[C@H]1C3`, the Potency entry in assay [1] and in assay [2] was “inactive” each time.
